Results on five molecules are retold here after PubChem BioAssay (NCATS).

The structures appear in SMILES notation. Inconclusive results are not listed. Active and inactive are the calls of the source. Unless noted, calls come from the whole dose curve; as a rule, active = well fitted curve in the direction sought with a large enough effect; inconclusive = small, poorly fitted or top-dose-only effect, or another doubt; inactive = no such curve, though single readings can be large; an effect the other way counts as inactive or inconclusive.

Test [1] is described as follows: qHTS Assay for Identification of Small Molecule Antagonists for NFkB Signaling Pathway (AID 895; active = well fitted inhibition curve with a large enough effect in the signal ratio, with a control signal flat, not every such curve was filed as active; the % refers to the signal ratio; note: potency is the fitted concentration of half-maximal effect). The method in brief:
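Beta-lactamase reporter read-out (460 and 530 nm emission ratio, 405 nm excitation, 2 hrs substrate loading RT) after 5 hr stimulation with 10 pM TNF alpha in compound-treated NFkB-bla ME-180 cells in low-serum medium.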

Test [2] has as its target Ferritin light chain (Equus caballus) (UniProt P02791). Description: qHTS Validation Assay for Identification of Novel General Anesthetics (AID 2323). Note: series mostly up to about 77 µM. The method in brief: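 Normalized fluorescence response, scaled between free 1-AMA and 1-AMA/apoferritin complex, fitted to a four-parameter Hill equation for concentration-effect values. Binding mix: 10 uM horse-spleen apoferritin, 50% saturated 1-AMA in PBS; read 380/535 nm after 10 min.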

Test [3] concerns the target Thioredoxin reductase 1, cytoplasmic (Rattus norvegicus) (UniProt O89049). Description: qHTS Assay for Substrates of Mammalian Selenoprotein Thioredoxin Reductase 1 (TrxR1) (AID 488772).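 Note: series mostly up to about 57 µM; a drop in NADPH fluorescence below the no-compound background marks a TrxR1 substrate.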 The method in brief: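 In this dual-purpose format, potential substrates are identified from the first fluorescence read after selenite addition, not from the 8-minute delta. Rat enzyme is preincubated with NADPH and then with compound at ~22 deg C.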

A short description of test [4]: qHTS Assay for Identification of Small Molecule Antagonists for Thrombopoietin (TPO) Signaling Pathway (AID 918). Note: potency is the fitted concentration of half-maximal effect; nearly all actives have a fitted effect of over 60% in size. The conditions noted are these: TPO-dependent cell signaling reporter, antagonist mode. The method in brief: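 Luminescence read-out: GPIIb-promoter luciferase in Ba/F3 cells carrying human TPO receptor. Compounds added with 26 pM TPO (EC50), 24 hrs, 37 C, 5% CO2; cells deprived of IL-3 overnight beforehand. Inhibition of signal scored.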

Test [5] can be described thus: High Content Imaging Cell-Based qHTS for Inhibitors of the mTORC1 Signaling Pathway in MEF Cells (AID 2667). Note: potency is the fitted concentration of half-maximal effect. The method in brief:
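Tsc2-/-, p53-/- MEFs stably re-expressing WT Tsc2, grown in DMEM + 10% FBS, were treated with compounds for 24 hrs at 37 degree Celsius, fixed, and stained with Alexa-488 phospho-rpS6 Ser235/236 antibody plus Hoechst; results given as % positive cells.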

Test [6] is described as follows: Validation screen for small molecules that induce DNA re-replication in MCF 10A normal breast cells (AID 463097). Note: potency is the fitted concentration of half-maximal effect; nearly all actives have a fitted effect of over 60% in size. In short, it runs like this: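 Following 48 hr compound incubation (37 C, 5% CO2), MCF 10A cells receive Hoechst for 40 min at 37 C. Nuclei are then scanned (excitation 405 nm, emission 500-530 nm) for total fluorescence intensity.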
A short description of test [7]: qHTS for compounds that reverse cellular toxicity of Amyloid beta (A-beta) peptide in yeast: LOPAC Validation Assay (AID 720559). In short, it runs like this:
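Here, A-beta-toxic yeast grow with test compounds at 30 C for 48 hr before optical density at 600 nm is recorded; data are normalized against DMSO and the FeCl3-clioquinol control.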

Test [8] addresses Tyrosyl-DNA phosphodiesterase 1 (Homo sapiens) (UniProt Q9NUW8). Description: Confirmation Assay for Inhibitors of Tyrosyl-DNA Phosphodiesterase (TDP1) (AID 489007). Note: potency is the fitted concentration of half-maximal effect; nearly all actives have a fitted effect of over 40% in size. The conditions noted are these: recombinant human TDP1 enzymatic activity, dose-response. The method in brief: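 AlphaScreen read-out: streptavidin donor and anti-FITC acceptor beads (10 ug/ml) bind intact substrate, so Tdp1 removal of tyrosine-FITC lowers signal. Enzyme 1 nM, substrate 15 nM, 5 min reaction at room temperature after 15 min compound preincubation.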

Test [9] can be described thus: HTS Assay for Allosteric Antagonists of the Human D2 Dopamine Receptor: Hit Validation in HTRF (AID 624455). In short, it runs like this: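 HTRF read-out; cells stably expressing D1 receptor; hits scored for inhibition of D1-mediated response. Primary screen: calcium flux, force-coupled inducible Hek293 Trex D2 line, antagonism vs EC80 dopamine.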

Sequence of Thioredoxin reductase 1, cytoplasmic (Rattus norvegicus) (O89049 whole entry, looked up): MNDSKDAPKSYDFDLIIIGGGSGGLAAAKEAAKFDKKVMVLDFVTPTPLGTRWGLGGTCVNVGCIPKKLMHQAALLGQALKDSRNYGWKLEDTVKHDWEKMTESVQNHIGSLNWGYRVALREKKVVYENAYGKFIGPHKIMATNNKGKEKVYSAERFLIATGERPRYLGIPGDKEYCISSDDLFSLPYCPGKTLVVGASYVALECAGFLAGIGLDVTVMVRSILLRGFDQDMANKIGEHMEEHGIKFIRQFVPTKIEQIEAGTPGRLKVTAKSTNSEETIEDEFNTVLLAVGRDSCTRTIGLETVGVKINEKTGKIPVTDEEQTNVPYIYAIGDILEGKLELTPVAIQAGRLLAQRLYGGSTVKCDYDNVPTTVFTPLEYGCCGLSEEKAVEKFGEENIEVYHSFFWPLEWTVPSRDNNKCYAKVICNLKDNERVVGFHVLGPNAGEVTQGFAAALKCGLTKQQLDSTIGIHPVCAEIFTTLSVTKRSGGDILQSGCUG
Sequence of Tyrosyl-DNA phosphodiesterase 1 (Homo sapiens) (Q9NUW8 whole entry, looked up): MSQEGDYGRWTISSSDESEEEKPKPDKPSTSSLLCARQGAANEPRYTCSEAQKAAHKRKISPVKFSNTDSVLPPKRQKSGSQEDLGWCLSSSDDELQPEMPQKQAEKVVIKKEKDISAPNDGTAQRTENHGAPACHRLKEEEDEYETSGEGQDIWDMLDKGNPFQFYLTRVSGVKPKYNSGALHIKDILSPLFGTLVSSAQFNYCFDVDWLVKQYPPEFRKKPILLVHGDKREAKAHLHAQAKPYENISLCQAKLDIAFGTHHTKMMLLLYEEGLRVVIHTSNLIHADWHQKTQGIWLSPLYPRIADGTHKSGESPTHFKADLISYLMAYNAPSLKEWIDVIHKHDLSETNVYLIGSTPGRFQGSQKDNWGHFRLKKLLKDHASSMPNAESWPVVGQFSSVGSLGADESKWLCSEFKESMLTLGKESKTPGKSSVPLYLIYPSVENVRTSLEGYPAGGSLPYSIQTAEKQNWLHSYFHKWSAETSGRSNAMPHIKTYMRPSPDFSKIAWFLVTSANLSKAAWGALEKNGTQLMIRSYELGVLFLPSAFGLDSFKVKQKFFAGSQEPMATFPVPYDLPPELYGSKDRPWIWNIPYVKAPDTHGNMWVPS
Sequence of Ferritin light chain (Equus caballus) (P02791 2-175 limits assumed): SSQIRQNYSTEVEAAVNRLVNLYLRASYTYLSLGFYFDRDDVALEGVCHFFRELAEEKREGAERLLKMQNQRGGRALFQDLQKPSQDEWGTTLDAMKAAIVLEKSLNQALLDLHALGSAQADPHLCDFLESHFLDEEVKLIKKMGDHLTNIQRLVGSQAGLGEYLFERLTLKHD

As for `Brc1c(Br)c(Br)c2n[nH]nc2c1Br`, the Potency in test [1] is 5.01 µM (active).

In the case of `Nc1nc2[nH]c(=O)cnc2c(=O)[nH]1`, the call in test [2] and in test [3] was inactive.

As for `O=c1oc(Cl)c(Cl)c2ccccc12`, the results for the Potency in [4], in test [5] and in [6] were 12.6 µM (active), 18.5 µM (active) and 5.01 µM (active), respectively. Also, in test [7], the outcome was inactive.

On to `NC1C=CC=C(C(=O)O)C1` (centres undefined), for which, in [8], the Potency was 1.12 µM (active).

Turning to `Cn1ccnc1`, the outcome in [9] was inactive.
